Assay outcomes (PubChem BioAssay)
Compounds with a hit are over-represented: about 6.6% of the library has one in this group of screens.
Autofluor counter: flagged as autofluorescent in microsphere protease counterscreen; compound autofluorescence counterscreen, microsphere flow cytometry; hits give high values; fluorescence intensity (test concentration not listed); hit rate 3.1% among 360,000; in the data active = fluorescence intensity above about 16000; inconclusive = no clear call, values can overlap the other calls
Mtb FBA inh: Mtb fructose-bisphosphate aldolase inhibition; P9WQA3; purified M. tuberculosis FBA, fluorescence read-out; inhibition, % at 1 µM; hit rate 2.3% among 360,000; AID 588726; in the data active = inhibition above about 27%
Target sequence (P9WQA3 whole entry, looked up): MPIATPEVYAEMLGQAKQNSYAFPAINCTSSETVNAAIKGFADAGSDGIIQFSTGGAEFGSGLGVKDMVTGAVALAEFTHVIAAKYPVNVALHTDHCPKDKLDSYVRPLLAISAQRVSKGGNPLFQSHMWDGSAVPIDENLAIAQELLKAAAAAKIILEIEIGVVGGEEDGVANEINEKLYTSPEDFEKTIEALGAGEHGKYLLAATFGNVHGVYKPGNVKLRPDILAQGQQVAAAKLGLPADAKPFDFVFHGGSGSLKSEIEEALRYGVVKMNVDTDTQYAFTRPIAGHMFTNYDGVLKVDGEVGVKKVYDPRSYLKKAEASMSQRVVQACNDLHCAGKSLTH
Anthrax LF inh2: inhibitors of Bacillus anthracis lethal factor protease. P15917. multiplex microsphere protease cleavage assay, LF. inhibition, % at 10 µM. hit rate 0.12% among 360,000. AID 588501
BoNT F protease: BoNT F light chain protease inhibition; inhibition, % at 10 µM; AID 588497; hit rate 0.22% among 360,000; Multiplex microsphere protease cleavage assay, flow cytometry; in the data active = inhibition above about 35%, passing the limit was not always enough; inconclusive = no clear call, values can overlap the other calls
GDH-TPI counter: inhibits GDH-TPI coupling enzymes, artifact for Mtb FBA screen; GDH-TPI coupled enzyme counterscreen, NADH absorbance; inhibition, % at 4.8 µM; hit rate 1.2% among 360,000; AID 588335; in the data active = inhibition above about 30%
BoNT-A LC inh2: BoNT A light chain protease inhibition; multiplex microsphere protease substrate cleavage, flow cytometry; inhibition, % at 10 µM; hit rate 0.17% among 360,000
Of the large screens only hits and unclear results are named; the others gave an inactive call. Rule as the data show it, unless noted: active = inhibition above about 30%; inconclusive = no clear call, values can overlap the other calls; inactive = below that.

CCOc1ccc(N(CC(=O)NC2CC3CCC2C3)S(=O)(=O)c2ccccc2)cc1 (stereo not drawn)	none
Cc1cc(=O)oc2c(CN3CCN(C)CC3)c(O)c(Cl)cc12	none (no result: Mtb FBA inh)
Cc1ccc(CNS(=O)(=O)c2ccc3c(c2)OCCO3)cc1	none
Cc1ccc(C(=O)O)cc1-c1ccc(/C=C2/NC(=O)N(c3ccccc3)C2=O)o1	Autofluor counter 23411
CSc1nnc(-c2ccc(S(=O)(=O)N3CCOCC3)cc2)n1CC1CCCO1 (stereo not drawn)	Autofluor counter 17507
Cc1nc2ccccn2c1C(=O)N/N=C/c1ccccc1[N+](=O)[O-]	none
C=CCN1CC(c2nc3ccccc3n2Cc2ccccc2)CC1=O (stereo not drawn)	Autofluor counter 20701, BoNT-A LC inh2 inconclusive
CCOC(=O)C1CCN(C2=C(NS(=O)(=O)c3ccc(Cl)cc3)C(=O)c3ccccc3C2=O)CC1	Mtb FBA inh 129
O=c1oc2cc(S(=O)(=O)NCCCO)ccc2c2ccc(S(=O)(=O)NCCCO)cc12	none
CN(C)Cc1c(O)ccc2c3c(c(=O)oc12)CCCCC3	Mtb FBA inh active
O=C(CC(SCCO)c1ccc([N+](=O)[O-])cc1)c1ccco1 (stereo not drawn)	GDH-TPI counter 31
O=c1c(Cc2ccc(Cl)cc2Cl)c(O)ccn1CCCN1CCOCC1	none
C=CCOC(=O)C1=C(C)Nc2nnnn2C1c1cccs1 (stereo not drawn)	Autofluor counter 17729
COc1ccc(/C=N/Nc2cc(C)nc(-n3nc(C)cc3C)n2)c(OC)c1	GDH-TPI counter 36.8
CCN(CC)C(=O)C1=C(C)N(CCCN2CCCC2=O)C(=O)C(CC(=O)NCCCCc2ccccc2)C1 (stereo not drawn)	none
C#CCn1cc(/C=N/NC(=O)c2cc3ccccc3o2)c2ccccc21	GDH-TPI counter 31.6
CC(=O)C(Sc1nn(C)c(=S)s1)C(=O)Nc1ccccc1 (stereo not drawn)	Autofluor counter 23581
CCOC(=O)N=S(N)(=O)c1ccccc1 (stereo not drawn)	Autofluor counter 20787
CCOC(=O)c1cc2c(=O)n3ccccc3nc2n(CCOC)c1=NC(=O)c1ccncc1	Autofluor counter inconclusive, Mtb FBA inh 186
Cc1ccc(-n2nc(C)cc2NC(=O)COc2cc(C)cc3oc(=O)c4c(c23)CCC4)cc1	Autofluor counter 22051
Cc1ccc2c(c1)NCCO2	Autofluor counter 23601, BoNT-A LC inh2 inconclusive
Cc1ccc(-c2cc(C(=O)N3CC(C)OC(C)C3)c3ccccc3n2)o1 (stereo not drawn)	Mtb FBA inh 146
CCOC(=O)COc1cc(OCC(=O)OCC)c2c3c(c(=O)oc2c1)CCCC3	Mtb FBA inh 160
Cc1ccc(/C=N/NC(=O)C(C)NC(=O)c2ccccc2)cc1 (stereo not drawn)	none
CCOC(=O)c1cc(CC)sc1NC(=O)C1CC(=O)NN1Cc1ccccc1 (stereo not drawn)	none
Cc1nn(Cc2c(F)c(F)c(F)c(F)c2F)c(C)c1NC(=O)c1nn(C)cc1Br	none
COc1ccccc1CC(=O)Nc1cc(Cl)ccc1O	Autofluor counter 18515, BoNT-A LC inh2 inconclusive
CCOc1cc(C=O)ccc1OCCCN1C(=O)NC(C)(C)C1=O	Autofluor counter 22259
CC(C)c1ccc(-c2noc(C3CCCN(C(=O)c4ccc(F)cc4F)C3)n2)cc1 (stereo not drawn)	Autofluor counter 22538
Cc1ccc(Cl)cc1NC(=O)c1cccc(OC(F)F)c1	Autofluor counter 20132
COc1ccccc1-c1cccc([C@@H]2C[C@H]3[C@@H](CN2)CON3C)c1	none
O=C(COC(=O)Cc1n[nH]c(=O)c2ccccc12)Nc1ccc(Cl)cn1	none
CCN(CC)CCOc1ccc(-c2c(C)c3c(ccc4ccccc43)oc2=O)cc1	none
COC(=O)Cn1cnc2c(C#N)c3n(c2c1=O)CCCCC3	Autofluor counter 23066
Cc1oc(-c2cccs2)nc1CN1CCC(CO)(CCOc2ccccc2)CC1	none
CC(C)Cc1nnc(NC(=O)CCC(=O)N2CCN(Cc3ccc(Cl)cc3)CC2)s1	none
CNc1ccc(/C=C\CCCO)cn1	Mtb FBA inh 114.9
CCOC(=O)c1cn2nc(Oc3ccc(NC(C)=O)cc3)ccc2n1	BoNT F protease inconclusive, BoNT-A LC inh2 inconclusive
COc1ccc(/C=C(\C)C(=O)c2c(C)cc(C)[nH]c2=O)cc1	BoNT F protease inconclusive
O=C1NC[C@@H](CCCCN2CCN(CCC3CCCCC3)C(=O)C2=O)N(CCC2CCCCC2)C1=O	none (no result: Mtb FBA inh, GDH-TPI counter)
NC(=O)CSc1nnc(-c2ccc(S(=O)(=O)N3CCCCC3)cc2)n1-c1ccccc1	none
CN(C)S(=O)(=O)N1CCC(Oc2cccc(C(=O)NC3CCOC3)c2)CC1 (stereo not drawn)	none
